# High-throughput results (PubChem)
# An excerpt weighted towards active compounds, which were near 2.5% of everything screened.
# POLK inh: qHTS for Inhibitors of Polymerase Kappa; DNA polymerase kappa (Homo sapiens), Q9UBT6; purified Pol kappa, fluorescent DNA synthesis assay, 10 min; Potency, µM (series often up to 107 µM), actives largely listed as inhibitors; hit rate 0.53% among 400,000
#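 Activity was followed as the change in fluorescence between reads at 0 and 10 min after starting the reaction with 50 nM substrate. Beforehand, 10 nM polymerase had been preincubated with compound for 15 min at room temperature.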
# POLH inh: qHTS for Inhibitors of Polymerase Eta; DNA polymerase eta (Homo sapiens), Q9Y253; recombinant Pol eta, fluorescent DNA replication assay; Potency, µM (titrated, usually from 114 µM), usual class: inhibitors; hit rate 1.2% among 390,000; AID 588591, 2011
#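 Pol eta at 10 nM preincubated with compounds 15 min at room temperature; reaction started with fluorescent substrate (50 nM final) and read kinetically at 0 and 10 min.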
# POLI inh: qHTS for Inhibitors of Polymerase Iota | DNA polymerase iota (Homo sapiens), Q9UNA4 | Pol iota fluorescent replication assay, 10 min | Potency, µM (series often up to 115 µM), hits mostly inhibitors | hit rate 1% among 390,000
#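 Pol iota at 10 nM preincubated 15 min with compounds at room temperature; reaction started with fluorescent substrate, 50 nM final. Fluorescence read kinetically at 0 and 10 min; buffer-only wells as negative control.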
# POLB inh: qHTS Assay for Inhibitors of DNA Polymerase Beta | Potency, µM (highest dose often 114 µM), most hits filed as inhibitors | hit rate 1.3% among 340,000 | AID 485314, 2010 | P06746 | Pol beta primer extension/strand displacement, fluorescence kinetic
#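 Reaction started by 50 nM substrate onto compound-treated Pol beta (10 nM, 15 min preincubation, room temperature); plates read at 0 min and 10 min. Normalized concentration-effect data fitted by four-parameter Hill equation.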
# L3MBTL1 block: qHTS Assay for the Inhibitors of L3MBTL1; Potency, µM (series often up to 57.1 µM), usual class: inhibitors; AlphaScreen L3MBTL1–H3K9me1 peptide binding; hit rate 0.66% among 230,000; note: nearly all actives have a fitted effect of over 60% in size
# Target sequence (Q9Y468 whole entry, looked up): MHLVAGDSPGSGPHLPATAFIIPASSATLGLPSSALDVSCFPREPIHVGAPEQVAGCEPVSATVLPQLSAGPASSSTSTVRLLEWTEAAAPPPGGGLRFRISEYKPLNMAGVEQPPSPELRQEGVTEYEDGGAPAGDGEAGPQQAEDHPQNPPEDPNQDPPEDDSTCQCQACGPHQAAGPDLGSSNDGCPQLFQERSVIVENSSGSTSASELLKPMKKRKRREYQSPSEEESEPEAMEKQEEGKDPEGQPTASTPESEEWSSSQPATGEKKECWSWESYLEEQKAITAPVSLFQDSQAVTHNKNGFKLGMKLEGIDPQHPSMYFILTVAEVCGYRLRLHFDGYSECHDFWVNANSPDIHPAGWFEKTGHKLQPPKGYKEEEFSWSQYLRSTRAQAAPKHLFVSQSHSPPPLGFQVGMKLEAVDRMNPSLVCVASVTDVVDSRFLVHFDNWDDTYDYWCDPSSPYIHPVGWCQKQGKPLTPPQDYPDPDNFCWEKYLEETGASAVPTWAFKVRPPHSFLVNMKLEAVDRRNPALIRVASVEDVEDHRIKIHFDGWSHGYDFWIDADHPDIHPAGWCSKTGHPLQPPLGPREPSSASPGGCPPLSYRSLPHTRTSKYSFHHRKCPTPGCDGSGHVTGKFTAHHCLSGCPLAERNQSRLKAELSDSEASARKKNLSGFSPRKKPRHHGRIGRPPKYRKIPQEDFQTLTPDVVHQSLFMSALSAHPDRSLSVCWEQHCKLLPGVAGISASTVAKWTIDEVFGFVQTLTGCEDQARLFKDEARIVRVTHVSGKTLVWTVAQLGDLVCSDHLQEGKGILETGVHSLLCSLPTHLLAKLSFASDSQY
#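 L3MBTL1 (50 nM) pre-complexed 30 min with biotinylated H3(1-15)K9me1 peptide (75 nM), then compounds added for 30 min at room temperature; AlphaScreen streptavidin donor/nickel chelate acceptor beads (10 ug/mL final) read after 30 min dark incubation.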
# APE1 inh: qHTS Assay for Inhibitors of the Human Apurinic/apyrimidinic Endonuclease 1 (APE1); hit rate 0.35% among 350,000; Potency, µM (series often up to 65.8 µM), actives largely listed as inhibitors; recombinant APE1, TAMRA/BHQ-2 abasic DNA cleavage fluorescence; DNA repair nuclease/redox regulator APEX1 (Homo sapiens), P27695; AID 2517, 2012; note: nearly all actives have a fitted effect of over 55% in size
#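 Kinetic fluorescence read (525 ex/598 em nm, three reads 60 s apart) of AP-site incision; signal = third minus first read. Enzyme 0.75 nM, dual-labelled THF duplex 50 nM, compound preincubation 15 min RT.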
# Numbers stand for hits; i = inactive; ? = inconclusive; nt = no result given; [ ] = dose if it differs, or a comment. Calls come from the whole dose curve; as a rule, active = well fitted curve in the direction sought with a large enough effect; inconclusive = small, poorly fitted or top-dose-only effect, or another doubt; inactive = no such curve, though single readings can be large; an effect the other way counts as inactive or inconclusive.
SMILES,POLK inh,POLH inh,POLI inh,POLB inh,L3MBTL1 block,APE1 inh
Clc1cccc(N/N=C/c2ccc(N3CCOCC3)cc2)c1,i,?,i,i,i,i
CC1(C)C(=O)Nc2ccccc2N1C(=O)COC(=O)CCSc1ccccc1,i,i,i,i,nt,i
O=C1OC(c2ccccc2)=N/C1=C\C=C\c1ccco1,i,i,?,i,?,?
CCC(C)[C@H](NC(=O)C1CCC(CNC(=O)[C@@H]2CCCN2C(=O)OC(C)(C)C)CC1)C(=O)O (some centres not stated),i,i,i,0.224µM,nt,150µM
O=C1OC2(CCCCC2)CC2=C1C1O[C@](c3ccsc3)(Cc3c1ccc1ccccc31)O2,nt,nt,nt,10µM,nt,i[12.4 µM]
Cc1cccc(C(=O)Nc2ccc(C(=O)N/N=C/c3ccc4c(c3)OCO4)cc2)c1,i,i,i,35µM,nt,i
Cc1nc2ccc(NC(=S)NC3CC3)cc2nc1C,i,i,i,i,i,i
CN(C)c1ccc(C=NC2CCc3ccccc32)cc1 (configuration not stated),i,nt,i,nt,nt,nt
Cc1ccc(-c2nc(NCCCO)c3ccccc3n2)cc1,i,i,i,i,nt,i
O=C(CNC(=O)C1(c2ccccc2)CC1)Nc1ccc(F)c(F)c1,i,i,i,nt,i,i
O=C(O)CNS(=O)(=O)c1ccc2c3c(cccc13)C(=O)N2,?,31.6µM,?,i,i,?
O[C@@H]1Cc2ccccc2O[C@H]1c1ccccc1,i,i,i,nt,nt,nt
Cc1ccccc1-c1cc(N(C)Cc2ccco2)ncn1,i,nt,nt,nt,nt,i
COc1cc(C=C2C(=O)c3ccccc3C2=O)cc(OC)c1OC,i,i,89µM,i,nt,i
COc1cccc2oc(-c3ccc(O)cc3)cc(=O)c12,i[19.4 µM],nt,nt,nt,nt,i
O=C(N/N=C/c1cccnc1)c1ccccc1OCc1ccc(Cl)cc1,nt,nt,nt,i,nt,i
COc1ccc(C2CC(=O)N3CN(Cc4ccco4)CSC3=C2C#N)cc1 (configuration not stated),i,i,?,?,i,i
CC[C@@H](C)CCCCC(=O)N[C@@H](CCNCS(=O)(=O)O)C(=O)N[C@H](C(=O)N[C@@H](CCNCS(=O)(=O)O)C(=O)N[C@H]1CCNC(=O)[C@H]([C@@H](C)O)NC(=O)[C@H](CCNCS(=O)(=O)O)NC(=O)[C@H](CCNCS(=O)(=O)O)NC(=O)[C@H](CC(C)C)NC(=O)[C@@H](CC(C)C)NC(=O)[C@H](CCNCS(=O)(=O)O)NC1=O)[C@@H](C)O,nt,nt,nt,nt,nt,i
O=C(Nc1cccc(NC(=O)c2ccc(Br)o2)n1)c1ccc(Br)o1,i,?,14µM,i,i,i
COc1cccc(C2=CC(c3ccccc3F)n3ncc(C(=O)Nc4ccc(C)cc4)c3N2)c1 (configuration not stated),i,i,i,28.2µM,nt,nt
COc1ccc(NC(=O)CNC(=O)Cn2c(C)cc3ccccc3c2=O)cc1OC,i,i,i,31.6µM,nt,i
COc1cc(OC)c2c(C)c(CC(=O)NCc3ccccc3OC)c(=O)oc2c1,i,28.2µM,i,i,nt,nt
CC(=O)Nc1cc(N=Cc2ccc(O)cc2O)c(Cl)cc1Cl,i,45µM,?,i,i,i
Nc1nc(=S)c2snnc2[nH]1,i,nt,i,nt,nt,nt
COc1cc(/C=N/Nc2ccc(Cl)c(C(=O)O)c2)ccc1OC(=O)c1ccco1,i,i,i,i,i,i
SMILES,POLK inh,POLH inh,POLI inh,POLB inh,L3MBTL1 block,APE1 inh
Cc1ccc(NC(=O)Cn2cc(S(=O)(=O)Cc3ccccc3)c3ccccc32)cc1C,i,?,i,i,nt,nt
COc1cccc(C(=O)c2cn(CC(=O)Nc3cccc(Cl)c3C)c3nc(C)ccc3c2=O)c1,i,i,i,i,nt,nt
COc1ccccc1NS(=O)(=O)c1cccc(C(=O)N/N=C/c2ccc(NC(C)=O)cc2)c1,i,i,50µM,?,i,i
O=C1C([N+](=O)[O-])=C(O)c2cccc3cccc1c23,nt,nt,nt,11µM,nt,i
CCc1ccc(-n2c(SCC(=O)N3Cc4ccccc4CC3C(=O)O)nnc2-c2ccncc2)cc1 (configuration not stated),i,22µM,i,i,i,i
Cc1c(Cl)ccc2c1NC(=O)[C@]21[C@@H]2C(=O)N(Cc3ccccc3)C(=O)[C@@H]2[C@@H]2CCCN21,i,i,i,?,i,i
COc1cc(NC(=O)COc2ccccc2Cl)ccc1NC(=O)c1cccs1,i,i,50.1µM,i,nt,i
COCCCNC(=O)Cn1c(=O)n(Cc2ccc(C(=O)NCc3ccc(C)cc3)cc2)c(=O)c2ccccc21,i,?,89.1µM,?,nt,nt
NC(=O)c1cc[n+](CC2=C(C(=O)O)N3C(=O)[C@@H](NC(=O)[C@H](c4ccccc4)S(=O)(=O)[O-])[C@@H]3SC2)cc1,4.2µM,nt,nt,nt,nt,nt
COc1cc(/C=C2\SC(=Nc3ccccc3)NC2=O)cc(Cl)c1O,i,?,i,56µM,nt,i
COc1ccc(-n2nnnc2SCC(N)=O)cc1,i,i,i,i,i,i
N[C@H](C(=O)O)c1ccc(O)c(C(=O)O)c1,i[19.4 µM],nt,nt,nt,nt,?
Cc1ccc(S(=O)(=O)N2CCOCC2)cc1C(=O)OCC(=O)N1c2ccccc2NC(=O)C1(C)C,nt,nt,nt,i,nt,i
COc1ccc(C(=O)COC(=O)CN2CC(=O)Oc3ccccc32)cc1Br,i,i,25µM,?,nt,i
COC(=O)c1sc(-c2ccc(Cl)cc2)cc1NC(=O)c1ccccc1C(=O)O,i,?,i,?,nt,i
Cc1c(C)c2ccc(OCC(=O)Nc3ccc(S(N)(=O)=O)cc3)c(C)c2oc1=O,?,?,?,32µM,nt,i
Cc1ccc(NC(=O)C2CCN(S(=O)(=O)c3ccc4c(c3)NC(=O)C(C)S4)CC2)c(Cl)c1 (configuration not stated),i,i,15.8µM,?,nt,i
O=C(CCl)N1c2ccccc2Sc2ccc3ccccc3c21,nt,14.1µM,nt,nt,nt,nt
O=C(CCc1nc2sc3c(c2c(=O)[nH]1)CCCC3)NCCc1ccc(F)cc1,i,?,?,22µM,nt,i
C/C(N)=C(/C#N)C(=O)CSc1nnc(COc2ccccc2Cl)o1,i,?,89.1µM,39.8µM,nt,i
COc1ccccc1NS(=O)(=O)c1cccc(C(=O)N/N=C/c2ccc(OCC(=O)O)cc2)c1,i,i,i,i,i,i
Cc1ccccc1N(CC(=O)NCCSCc1ccco1)S(C)(=O)=O,i,i,56µM,?,i,i
C#Cc1ccc([C@@H]2C=C(C(=O)NCc3ccccc3)O[C@H](OCC)[C@H]2CCCO)cc1,i,i,i,i,i,i
CCOc1ccc(N(CC(=O)N2CCN(c3ccc(F)cc3)CC2)S(=O)(=O)c2c(C)noc2C)cc1,i,i,i,i,nt,i
Cc1cc(OCC(=O)Nc2ccc(CN3CCOCC3)cc2)c2c(C)cc(=O)oc2c1,i,i,50µM,i,nt,i
Cc1cnc2ccc(I)cc2c1/C=C/c1ccc(N(C)C)cc1,i,nt,i,nt,nt,nt
